Test results published in publication PMC5540273 (PLoS ONE, 2017).

System: PRKCI
Conditions: concentration: 1 μM, replicates: in singlicate; n = 1
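Note: KINOMEscan kinase panel screen.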

Compound | %Inh [%]
COc1ccc(-n2cnc3c(N)ncnc32)cc1 [SKF-97236] | 28
FC(F)(F)c1ccc(-c2ncn(CCCN3CCOCC3)c2-c2ccncc2)cc1 [SB-217780] | 19
CCc1nc(-c2cccc(C)c2)c(-c2ccncc2)s1 | 28
COC(=O)c1c(-c2ccccc2)c2cc(Br)ccc2c(=O)n1Cc1ccc(NC(=O)CCC(=O)O)cc1 | 0
Cc1ccc(-c2ccc3c(ccc4sc5c(c43)NC[C@@H](C)N=C5N(C)C)n2)cn1 | 0
Cc1nnc(-c2ccc(C)c(-c3ccc(C(=O)O)cc3)c2)o1 [GW608005] | 0
CCCNC(=O)Nc1ccc(Oc2ncnc3ccn(C)c23)cc1 | 0
Nc1n[nH]c2nnc(-c3ccccc3)c(-c3ccccc3)c12 [GW554060] | 16
COC(=O)c1c(-c2ccccc2)c2cc(Br)ccc2c(=O)n1Cc1ccc(S(C)(=O)=O)cc1 | 0
O=c1cc(N2CCOCC2)nc2n(Cc3ccc(F)c(Cl)c3)ccn12 [GSK2297099] | 0
COc1cc(Nc2nccc(N3CCC(NC(=O)C4COc5ccccc5O4)C3)n2)cc(OC)c1OC (stereo not drawn) [GSK1379761] | 0
CCCC(=O)Nc1n[nH]c2ncc(-c3cccc4ccccc34)cc12 [SB-642057] | 15
CCn1c(-c2nonc2N)nc2ccccc21 [SB-693162/GW549034] | 31
O=C(Nc1n[nH]c2nc(-c3ccccc3)c(Br)cc12)C1CC1 [SB-708998] | 26
Cn1c(=O)c(F)c(Nc2ccc(I)cc2F)c2c(=O)n(OC[C@H](O)CO)cnc21 | 34
COc1cc2nccc(Nc3ccc(OCc4ccc(NC(C)=O)cc4)cc3)c2cc1OC.Cl [GW440135] | 0
Cl.c1ccc(Cn2cnc3cc(Nc4ncnc5ccccc45)ccc32)cc1 [GW272142] | 0
Nc1ncnc2c1ncn2-c1cccc2ccccc12 [SKF-97184] | 22

Compound | %Inh [%]
O=C(NCCNc1ccnc(Nc2ccc(F)cc2)n1)Nc1ccc2c(c1)OCO2 [GSK1379882] | 0
O=C(Nc1n[nH]c2cc(-c3ccccc3F)ccc12)C1CC1 [SB-733371] | 0
COc1ccc(-c2coc3ccc(-c4nnc(SCc5cccc(C#N)c5)o4)cc23)cc1 | 0
Cc1nc(N(C)[C@H]2CN(C(=O)CC#N)CC[C@H]2C)c2cc[nH]c2n1 | 9
Cc1cccc(-c2nc(Nc3ccc4c(cnn4C)c3)c3ccccc3n2)n1 [GW876731] | 0
Cl.NS(=O)(=O)c1cccc(Nc2cc(-c3ccc(F)cc3)n[nH]2)c1 [GW824645] | 0
COc1ccc(-c2cc3c(C)nc(N)nc3n([C@H]3CC[C@H](OCCO)CC3)c2=O)cn1 | 18
COc1ccc(-c2cc3c(C)nc(N)nc3n([C@H]3CC[C@H](O)CC3)c2=O)cn1 | 0
CN(C)c1cc(-c2ccc3c(N)n[nH]c3c2)nc(N)n1 [GSK2219329] | 17
O=C1NC(=O)C(c2ccccc2)=C1Nc1cccc(O)c1 [SB-390534] | 9
Fc1cccc(CSc2nnc(-c3ccc4c(c3)CCO4)o2)c1 | 3
COc1cc2ncn(-c3cc(OCCCc4ccccc4)c(C(N)=O)s3)c2cc1OC [GSK205189] | 13
COc1cc(Nc2ccnc3ccc(C(F)(F)F)cc23)cc(OC)c1OC [GW577382] | 48
COc1cccc(-n2cnc3c(N)ncnc32)c1 [SKF-97416] | 25
COc1cccc(C2=C(Nc3cccc(C(=O)O)c3)C(=O)NC2=O)c1 [SB-390770] | 100
Nc1nc(N)c2nc(-c3ccccc3)[nH]c2n1 [SKF-12778] | 36
CCC(=O)c1c(-c2ccccc2)c2cc(Cl)ccc2c(=O)n1Cc1cc(S(C)(=O)=O)n(CC(F)F)n1 | 0
CCS(=O)(=O)c1ccc(OC)c(Nc2ncc(-c3ccc(F)cc3)o2)c1.Cl [GW591947] | 11

System: PRKCQ
Conditions: concentration: 1 μM, replicates: in singlicate; n = 1

Compound | %Inh [%]
COc1ccc(-n2cnc3c(N)ncnc32)cc1 [SKF-97236] | 0
FC(F)(F)c1ccc(-c2ncn(CCCN3CCOCC3)c2-c2ccncc2)cc1 [SB-217780] | 30
CCc1nc(-c2cccc(C)c2)c(-c2ccncc2)s1 | 6
COC(=O)c1c(-c2ccccc2)c2cc(Br)ccc2c(=O)n1Cc1ccc(NC(=O)CCC(=O)O)cc1 | 21
Cc1ccc(-c2ccc3c(ccc4sc5c(c43)NC[C@@H](C)N=C5N(C)C)n2)cn1 | 0
Cc1nnc(-c2ccc(C)c(-c3ccc(C(=O)O)cc3)c2)o1 [GW608005] | 5
CCCNC(=O)Nc1ccc(Oc2ncnc3ccn(C)c23)cc1 | 22
Nc1n[nH]c2nnc(-c3ccccc3)c(-c3ccccc3)c12 [GW554060] | 12
COC(=O)c1c(-c2ccccc2)c2cc(Br)ccc2c(=O)n1Cc1ccc(S(C)(=O)=O)cc1 | 37
O=c1cc(N2CCOCC2)nc2n(Cc3ccc(F)c(Cl)c3)ccn12 [GSK2297099] | 26
COc1cc(Nc2nccc(N3CCC(NC(=O)C4COc5ccccc5O4)C3)n2)cc(OC)c1OC (stereo not drawn) [GSK1379761] | 0
CCCC(=O)Nc1n[nH]c2ncc(-c3cccc4ccccc34)cc12 [SB-642057] | 0
CCn1c(-c2nonc2N)nc2ccccc21 [SB-693162/GW549034] | 16
O=C(Nc1n[nH]c2nc(-c3ccccc3)c(Br)cc12)C1CC1 [SB-708998] | 0
Cn1c(=O)c(F)c(Nc2ccc(I)cc2F)c2c(=O)n(OC[C@H](O)CO)cnc21 | 6
COc1cc2nccc(Nc3ccc(OCc4ccc(NC(C)=O)cc4)cc3)c2cc1OC.Cl [GW440135] | 0
Cl.c1ccc(Cn2cnc3cc(Nc4ncnc5ccccc45)ccc32)cc1 [GW272142] | 0
Nc1ncnc2c1ncn2-c1cccc2ccccc12 [SKF-97184] | 0

Compound | %Inh [%]
O=C(NCCNc1ccnc(Nc2ccc(F)cc2)n1)Nc1ccc2c(c1)OCO2 [GSK1379882] | 3
O=C(Nc1n[nH]c2cc(-c3ccccc3F)ccc12)C1CC1 [SB-733371] | 0
COc1ccc(-c2coc3ccc(-c4nnc(SCc5cccc(C#N)c5)o4)cc23)cc1 | 31
Cc1nc(N(C)[C@H]2CN(C(=O)CC#N)CC[C@H]2C)c2cc[nH]c2n1 | 10
Cc1cccc(-c2nc(Nc3ccc4c(cnn4C)c3)c3ccccc3n2)n1 [GW876731] | 0
Cl.NS(=O)(=O)c1cccc(Nc2cc(-c3ccc(F)cc3)n[nH]2)c1 [GW824645] | 0
COc1ccc(-c2cc3c(C)nc(N)nc3n([C@H]3CC[C@H](OCCO)CC3)c2=O)cn1 | 0
COc1ccc(-c2cc3c(C)nc(N)nc3n([C@H]3CC[C@H](O)CC3)c2=O)cn1 | 0
CN(C)c1cc(-c2ccc3c(N)n[nH]c3c2)nc(N)n1 [GSK2219329] | 0
O=C1NC(=O)C(c2ccccc2)=C1Nc1cccc(O)c1 [SB-390534] | 0
Fc1cccc(CSc2nnc(-c3ccc4c(c3)CCO4)o2)c1 | 15
COc1cc2ncn(-c3cc(OCCCc4ccccc4)c(C(N)=O)s3)c2cc1OC [GSK205189] | 19
COc1cc(Nc2ccnc3ccc(C(F)(F)F)cc23)cc(OC)c1OC [GW577382] | 4
COc1cccc(-n2cnc3c(N)ncnc32)c1 [SKF-97416] | 1
COc1cccc(C2=C(Nc3cccc(C(=O)O)c3)C(=O)NC2=O)c1 [SB-390770] | 11
Nc1nc(N)c2nc(-c3ccccc3)[nH]c2n1 [SKF-12778] | 40
CCC(=O)c1c(-c2ccccc2)c2cc(Cl)ccc2c(=O)n1Cc1cc(S(C)(=O)=O)n(CC(F)F)n1 | 8
CCS(=O)(=O)c1ccc(OC)c(Nc2ncc(-c3ccc(F)cc3)o2)c1.Cl [GW591947] | 0
